# Screens from PubChem BioAssay.
# Compounds with a hit are over-represented: about 3.1% of the library has one in this group of screens.
# Casp6 inh = human caspase-6 inhibitors, primary screen, biochemical, VEID-R110 fluorescence, single point, set 2; inhibition, % at 12.5 µM; P55212; actives 0.53% (n = 350,000); AID 686996, 2013; purified caspase-6, Z-VEID-R110 cleavage fluorescence;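 active means mean inhibition across replicates at least about 35%, with every replicate also reaching that limit, limit read from the data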;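 further: 0% = median of neutral control wells and 100% = no fluorescence left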
# SIRT5 inh = SIRT5 desuccinylase inhibitors, primary screen, biochemical, fluorescence imaging, single point, set 5; actives 1.1% (n = 330,000); inhibition, % at 15 µM; NAD-dependent protein deacylase sirtuin-5, mitochondrial (Homo sapiens), Q9NXA8; Purified SirT5, succinyl-peptide AMC, trypsin-coupled fluorescence; in the data active means inhibition above about 15%
# Target sequence (Q9NXA8 whole entry, looked up): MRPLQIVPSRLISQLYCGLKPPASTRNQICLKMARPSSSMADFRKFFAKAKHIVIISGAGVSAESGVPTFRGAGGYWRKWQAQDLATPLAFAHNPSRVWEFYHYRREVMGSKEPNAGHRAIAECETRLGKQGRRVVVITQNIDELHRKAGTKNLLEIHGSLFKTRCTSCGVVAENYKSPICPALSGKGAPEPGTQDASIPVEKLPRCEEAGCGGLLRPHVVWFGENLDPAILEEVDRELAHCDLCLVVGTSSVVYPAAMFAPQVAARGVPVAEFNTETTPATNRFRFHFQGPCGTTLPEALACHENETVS
# ERAP1 inh = human ERAP1 aminopeptidase inhibitors, primary screen, biochemical, single point, plate reader; Endoplasmic reticulum aminopeptidase 1 (Homo sapiens), Q9NZ08; recombinant ERAP1, Leu-AMC fluorescence, 60 min; inhibition, % at 10.7 µM; actives 0.15% (n = 340,000); AID 652197, 2013;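 active means mean replicate inhibition of at least 30%, or all replicates individually reaching that 30% level; inactive means mean below 30% and not every replicate reaching it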;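 further: 0% = neutral control wells and 100% = L-leucinethiol positive control wells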
# FGF22 binding = binders of human FGF22 protein, primary screen, FGF22 synaptogenesis inhibitor project, biophysical, thermal shift, single point; Fibroblast growth factor 22 (Homo sapiens), Q9HCT0; recombinant FGF22 thermal shift, SYPRO orange fluorescence; percent of sucrose octasulfate shift, DMSO zero; activity (Tm shift, normalised), % at 9.99 µM; actives 1.5% (n = 340,000); AID 651658, 2012;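 active means mean Tm shift, scaled 0 neutral to 100 positive control, at about 1.3% or above, every replicate too, limit read from the data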
# Active calls of the source: *; nt = not tested or not shown.
SMILES,Casp6 inh,SIRT5 inh,ERAP1 inh,FGF22 binding
CC(C)OCCCNC(=O)c1c(N)n(CC2CCCO2)c2nc3ccccc3nc12 (stereo unspecified),55.2*,-24.7,-106.3,0.2
O=C(Cc1ccccc1)N1CCCCN2[C@@H](CO)[C@H](c3ccc(-c4ccccc4)cc3)[C@@H]2C1,1.5,2.7,0.0,-0.3
COc1ccc(-c2ccc([C@@H]3[C@@H](CO)N4CCCCN(C(=O)Cc5ccccc5)C[C@H]34)cc2)cc1,nt,-3.6,nt,nt
COC(=O)[C@H]1[C@H](CO)[C@H]2Cn3c(cccc3=O)[C@@H]1N2Cc1nccs1,-1.4,3.8,1.8,-0.2
COc1ccc(CN2C(=O)NC(=O)/C(=C\c3ccco3)C2=O)cc1,82.0*,14.0,0.8,0.0
O=c1ccc2cc(O[C@@H]3O[C@H](CO)[C@@H](O)[C@H](O)[C@H]3O)c(O)cc2o1,-1.8,-76.0,153.7*,-0.1
COC(=O)C1C(OC(=O)c2ccccc2)CC2CCC1[N+]2(C)C (stereo unspecified),1.5,nt,51.0*,-0.1
COC(=O)[C@H]1[C@H](CO)[C@H]2Cn3c(ccc(-c4ccncc4)c3=O)[C@@H]1N2S(=O)(=O)c1ccccc1F,0.9,-54.4,-2.2,0.0
CC=Cc1ccc2n(c1=O)C[C@@H]1[C@@H](CO)[C@H](C(=O)OC)[C@H]2N1CC1CCOCC1 (mixture of isomers),0.9,0.1,0.2,0.2
O=C1NC(=O)N(Cc2ccccc2)C(=O)/C1=C/C=C/c1ccco1,38.6*,-1.9,-4.0,-0.5
O=Cc1c(C(=O)O)n(Cc2ccccc2Cl)c2ccccc12,-1.0,2.1,5.1,-0.2
O=C1NC(=O)N(Cc2ccco2)C(=O)/C1=C\c1cccn1CCOc1ccc(Cl)cc1,67.5*,1.5,-1.3,0.2
Cc1cccc(C(O)(C(=O)O)c2ccccc2)c1 (stereo unspecified),0.0,0.7,-2.5,-0.2
CC(C)(C#CC(=O)O)OOC(c1ccccc1)(c1ccccc1)c1ccccc1,4.1,1.5,41.4*,0.0
COc1cc2c(C(=O)O)c(C)n(C)c2cc1Br,-0.6,2.6,5.2,43.0*
Cn1c(=O)[nH]c2nncnc2c1=O,43.0*,2.0,1.1,0.0
CN(C)[C@@H]1C(=O)C(C(N)=O)=C(O)[C@@]2(O)C(=O)C3=C(O)c4c(O)ccc(Cl)c4[C@@](C)(O)[C@H]3C[C@@H]12,33.3,2.5,0.9,0.1
NS(=O)(=O)c1ccc(N=Cc2c(O)n(-c3ccccc3)c(=O)[nH]c2=O)cc1,nt,0.1,-6.5,0.1
CC[n+]1c(-c2ccccc2)c2cc(N)ccc2c2ccc(N)cc21,99.0*,-1.0,12.0,-0.6
CN1C(=O)C(=Cc2ccc(SC3CCCCC3)o2)C(=O)N(C)C1=O,26.2,-2.4,-2.5,43.2*
O=C(N/N=C/c1c(O)n(CCc2ccc(F)cc2)c(=O)[nH]c1=O)c1ccccc1,3.1,-1.1,0.5,-0.2
CCc1ccc(N2C(=O)NC(=O)/C(=C/c3cccn3CCOc3ccc(C(C)CC)cc3)C2=O)cc1 (stereo unspecified),2.9,0.4,-1.0,43.4*
CCN1C(=O)C(=C/C=C/c2ccco2)C(=O)N(CC)C1=S,57.7*,21.1*,9.1,0.0
C[C@H]1OC[C@@H](C[N+](C)(C)C)O1,-7.7,-3.8,103.6*,-0.3
NC(=O)C1CCN(/C=C2\C(=O)NC(=O)N(Cc3ccco3)C2=O)CC1,9.0,2.0,-0.1,0.4
SMILES,Casp6 inh,SIRT5 inh,ERAP1 inh,FGF22 binding
C[N+](C)(C)CC1CCCc2ccccc2C1=O (stereo unspecified),-1.8,-2.5,20.3,-0.1
O=C(Cc1ccccn1)N1CCCCN2[C@@H](CO)[C@@H](c3ccc(-c4ccc(F)cc4)cc3)[C@@H]2C1,2.6,-0.2,-3.6,-0.6
Cc1cccc(OCCn2cccc2/C=C2/C(=O)NC(=O)N(Cc3ccco3)C2=O)c1,44.2*,0.4,3.2,0.2
Cc1c(NP(=S)(C(C)(C)C)C(C)(C)C)c(=O)n(-c2ccccc2)n1C,-1.3,0.0,9.3,0.1
COC(=O)[C@@H]1[C@@H](CO)[C@@H]2Cn3c(ccc(C4=CCCCC4)c3=O)[C@H]1N2CC1CCCC1,-2.1,6.0,0.7,nt
C=Cc1ccc(Cn2c(C(=O)O)c(C=O)c3ccccc32)cc1,33.3,17.4*,3.7,nt
